Here are results for 25 compounds from PubChem BioAssay.

Activity calls are given as the source filed them. How the calls were made is not given here.

A word on the inhibition: it is how much of the control response was suppressed.

This assay is described as follows: inhibition of Brca1/Bard1 split-luciferase complementation, confirmation, counter-screen for Mdm2/MdmX interaction inhibitor project, luminescence, single concentration (AID 504668). The settings on record: Brca1/Bard1 bimolecular luciferase complementation counterscreen, at 8 µM, stronger effect = higher value.
With `O=C(NNC(=O)c1ccccc1OCc1ccccc1)c1ccccc1O`, the inhibition is 34.8% (active).

On to `CC(C)(C)c1cc(NC(=O)CCl)n(-c2ccccc2)n1`, for which the inhibition was 24.1% (active).

As to `CC(Oc1ccc(Br)cc1)C(=O)Nc1nc(-c2ccccn2)cs1` (stereo not given), the inhibition was 35.4% (active).

Regarding `CN1CCc2c(sc(NC(=O)c3ccc(S(=O)(=O)N4CCc5ccccc54)cc3)c2C(N)=O)C1`, the inhibition is 24.1% (active).

As to `C=C1CCC2[C@](C)(CO)[C@H](O)CC[C@@]2(C)[C@@H]1C/C=C1\C(=O)OC[C@H]1O` (stereo not given in full), the inhibition was 27.2% (active).

With `COc1cc(NC(=S)NC(=O)c2ccc(C(C)(C)C)cc2)ccc1NC(=O)c1cccs1`, the inhibition is 27.7% (active).

For the compound `C/C(=N\NC(=O)COc1cccc(C)c1)c1ccc2ccccc2c1O`, the inhibition was 33.6% (active).

Consider `COC(=O)C1=C(C)NC(C)=C(C(=O)OC)C1c1ccccc1[N+](=O)[O-]`, for which the inhibition is 28% (active).

With `O=C(NCc1cccnc1)c1c(O)c2cccc3c2n(c1=O)CCC3`, the inhibition was 31.4% (active).

With `CC(C)(C)c1cc(C(=O)N/N=C/c2ccccc2O)n(-c2ccccc2)n1`, the inhibition is 28.9% (active).

As to `Cc1c(CN(C)C)c2c(n1Cc1ccccc1)C(=O)c1ccc(Br)cc1-2`, the inhibition was 29.6% (active).

As for `CCCCSc1nc(C)cc(SCC(=O)N/N=C/c2cccc(OC)c2O)n1`, the inhibition is 34.4% (active).

For `O=C1[C@H]2[C@@H](c3ccc(F)cc3)N3C(=O)N(c4ccc(Br)cc4)C(=O)[C@@]3(Cc3ccccc3)[C@H]2C(=O)N1C1CCCCC1`, the inhibition was 26.6% (active).

For `CCOC(=O)N1C(=O)[C@@](c2ccc(Cl)cc2)(C(C)C)N1C(=O)OCC`, the inhibition is 33.2% (active).

For the compound `COc1ccc2cc3c(N)nn(C(=O)c4cccc([N+](=O)[O-])c4)c3nc2c1`, the inhibition was 32.1% (active).

In the case of `COc1ccc(O)c(/C=N/NC(=O)c2ccc(CSc3nc(C)cc(C)n3)cc2)c1`, the inhibition is 30.7% (active).

For `O=C(CCCN1C(=O)/C(=C\c2ccccc2)SC1=S)Nc1ccc(O)cc1`, the inhibition is 33.2% (active).

`CCOc1ccccc1Nc1nnc(SC(C)C(=O)Nc2nc(-c3ccccc3)cs2)s1` (stereo not given): the inhibition was 35.2% (active).

Turning to `CCOC(=O)c1cnc(-n2nc(C)cc2C)nc1NNc1nc(-c2ccccc2)cc(-c2ccccc2)n1`, the inhibition is 25% (active).

Take `Cc1c(Cl)cccc1N/C(SCC(=O)N1CCCCCC1)=C(/C#N)c1nc2ccccc2s1`: the inhibition was 36% (active).

Consider `CC(=O)Nc1nc(C)c(-c2csc(Nc3cccc([N+](=O)[O-])c3)n2)s1`, for which the inhibition was 35.6% (active).

On to `c1ccc(CCc2nn3c(-c4ccncc4)nnc3s2)cc1`, for which the inhibition is 33.7% (active).

Regarding `C/C(=N\NC(=O)c1cc(-c2cccs2)nc2ccccc12)c1ccccn1`, the inhibition was 28.3% (active).

In the case of `O=C(N/N=C/c1ccc(O)cc1O)c1ccc(CN2C(=O)c3cccc4cccc2c34)cc1`, the inhibition is 29.2% (active).

As to `O=C(C#Cc1ccccc1)Nc1cccc(F)c1`, the inhibition was 30.5% (active).
